Where a name gives a salt, the structure may show the parent alone. ± gives the standard deviation of the averaged measurements.
Key:
[1] = tested on: Saccharomyces cerevisiae BY4741 SeMeCo community; test: mean cell size (pixel area) (pixels); higher = larger cells; details: 10 µM; 24 h; SM minimal medium
Summary of the method: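 Mean cell pixel area per well was determined by automated confocal microscopy with Harmony analysis of paraformaldehyde-fixed cells. The cells, a Saccharomyces cerevisiae BY4741 community of four plasmids that each complement one auxotrophy and carry a fluorescent marker, were incubated for 24 h with drug at a final 10 µM in SM medium in 384-well plates. Numbers are averaged over 3 replicates. Same SeMeCo high-content imaging drug screen: Selleck FDA-approved drugs at 10 µM, 24 h in SM medium, 384-well plates, 3 replicates.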

[2] = tested on: Saccharomyces cerevisiae BY4741 SeMeCo community; test: z-score of prototroph abundance vs DMSO median; higher = larger share of this subpopulation than in DMSO controls; details: 10 µM; 24 h; SM minimal medium; subpopulation (auxotrophy): Prototroph
Summary of the method: (§1)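 Four plasmids, each restoring a single auxotrophy and encoding a distinct fluorescent protein, were carried by a Saccharomyces cerevisiae BY4741 community. After overnight growth to OD600 1.0 and dilution to 0.3, 70 µl per well was grown for 24 h in minimal SM medium on 384-well plates acoustically predosed with library drugs at 10 µM final. Following paraformaldehyde fixation, automated confocal microscopy was used, with single-auxotroph fluorescent strains defining thresholds and autofluorescence correction. Subpopulation abundance was then scored as a z-score against the vehicle-well median.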

[3] = tested on: Saccharomyces cerevisiae BY4741 SeMeCo community; test: z-score of subpopulation abundance vs DMSO median, subpopulation auxotrophic for M; higher = larger share of this subpopulation than in DMSO controls; details: 10 µM; 24 h; SM minimal medium; subpopulation (auxotrophy): M
Summary of the method: as §1

[4] = tested on: Saccharomyces cerevisiae BY4741 SeMeCo community; test: z-score of subpopulation abundance vs DMSO median, subpopulation auxotrophic for L; higher = larger share of this subpopulation than in DMSO controls; details: 10 µM; 24 h; SM minimal medium; subpopulation (auxotrophy): L
Summary of the method: as §1

[5] = tested on: Saccharomyces cerevisiae BY4741 SeMeCo community; test: z-score of subpopulation abundance vs DMSO median, subpopulation auxotrophic for U; higher = larger share of this subpopulation than in DMSO controls; details: 10 µM; 24 h; SM minimal medium; subpopulation (auxotrophy): U
Summary of the method: as §1

[6] = tested on: Saccharomyces cerevisiae BY4741 SeMeCo community; test: z-score of subpopulation abundance vs DMSO median, subpopulation auxotrophic for H; higher = larger share of this subpopulation than in DMSO controls; details: 10 µM; 24 h; SM minimal medium; subpopulation (auxotrophy): H
Summary of the method: as §1

[7] = tested on: Saccharomyces cerevisiae BY4741 SeMeCo community; test: z-score of subpopulation abundance vs DMSO median, subpopulation auxotrophic for LU; higher = larger share of this subpopulation than in DMSO controls; details: 10 µM; 24 h; SM minimal medium; subpopulation (auxotrophy): LU
Summary of the method: as §1

[8] = tested on: Saccharomyces cerevisiae BY4741 SeMeCo community; test: z-score of subpopulation abundance vs DMSO median, subpopulation auxotrophic for LM; higher = larger share of this subpopulation than in DMSO controls; details: 10 µM; 24 h; SM minimal medium; subpopulation (auxotrophy): LM
Summary of the method: as §1

[9] = tested on: Saccharomyces cerevisiae BY4741 SeMeCo community; test: z-score of subpopulation abundance vs DMSO median, subpopulation auxotrophic for HM; higher = larger share of this subpopulation than in DMSO controls; details: 10 µM; 24 h; SM minimal medium; subpopulation (auxotrophy): HM
Summary of the method: as §1

[10] = tested on: Saccharomyces cerevisiae BY4741 SeMeCo community; test: z-score of subpopulation abundance vs DMSO median, subpopulation auxotrophic for UM; higher = larger share of this subpopulation than in DMSO controls; details: 10 µM; 24 h; SM minimal medium; subpopulation (auxotrophy): UM
Summary of the method: as §1

[11] = tested on: Saccharomyces cerevisiae BY4741 SeMeCo community; test: z-score of subpopulation abundance vs DMSO median, subpopulation auxotrophic for HL; higher = larger share of this subpopulation than in DMSO controls; details: 10 µM; 24 h; SM minimal medium; subpopulation (auxotrophy): HL
Summary of the method: as §1

[12] = tested on: Saccharomyces cerevisiae BY4741 SeMeCo community; test: z-score of subpopulation abundance vs DMSO median, subpopulation auxotrophic for HLU; higher = larger share of this subpopulation than in DMSO controls; details: 10 µM; 24 h; SM minimal medium; subpopulation (auxotrophy): HLU
Summary of the method: as §1

[13] = tested on: Saccharomyces cerevisiae BY4741 SeMeCo community; test: z-score of subpopulation abundance vs DMSO median, subpopulation auxotrophic for HLM; higher = larger share of this subpopulation than in DMSO controls; details: 10 µM; 24 h; SM minimal medium; subpopulation (auxotrophy): HLM
Summary of the method: as §1

[14] = tested on: Saccharomyces cerevisiae BY4741 SeMeCo community; test: z-score of subpopulation abundance vs DMSO median, subpopulation auxotrophic for LUM; higher = larger share of this subpopulation than in DMSO controls; details: 10 µM; 24 h; SM minimal medium; subpopulation (auxotrophy): LUM
Summary of the method: as §1

[15] = tested on: Saccharomyces cerevisiae BY4741 SeMeCo community; test: z-score of subpopulation abundance vs DMSO median, subpopulation auxotrophic for HU; higher = larger share of this subpopulation than in DMSO controls; details: 10 µM; 24 h; SM minimal medium; subpopulation (auxotrophy): HU
Summary of the method: as §1

[16] = tested on: Saccharomyces cerevisiae BY4741 SeMeCo community; test: z-score of subpopulation abundance vs DMSO median, subpopulation auxotrophic for HUM; higher = larger share of this subpopulation than in DMSO controls; details: 10 µM; 24 h; SM minimal medium; subpopulation (auxotrophy): HUM
Summary of the method: as §1

[17] = tested on: Saccharomyces cerevisiae BY4741 SeMeCo community; test: z-score of subpopulation abundance vs DMSO median, subpopulation auxotrophic for HLUM; higher = larger share of this subpopulation than in DMSO controls; details: 10 µM; 24 h; SM minimal medium; subpopulation (auxotrophy): HLUM
Summary of the method: as §1

SMILES	mean cell size [1]	z-score of prototroph abundance [2]	z-score of subpopulation abundance [3]	z-score of subpopulation abundance [4]	z-score of subpopulation abundance [5]	z-score of subpopulation abundance [6]	z-score of subpopulation abundance [7]	z-score of subpopulation abundance [8]	z-score of subpopulation abundance [9]	z-score of subpopulation abundance [10]	z-score of subpopulation abundance [11]	z-score of subpopulation abundance [12]	z-score of subpopulation abundance [13]	z-score of subpopulation abundance [14]	z-score of subpopulation abundance [15]	z-score of subpopulation abundance [16]	z-score of subpopulation abundance [17]
CCCN1C[C@H](C)[C@@H](O)[C@](C)(O)[C@@H](CC)OC(=O)[C@H](C)[C@@H](O[C@H]2C[C@@](C)(OC)[C@@H](O)[C@H](C)O2)[C@H](C)[C@@H](O[C@@H]2O[C@H](C)C[C@H](N(C)C)[C@H]2O)[C@](C)(O)C[C@H]1C [Gamithromycin]	12.3 ± 0.13	-0.29	-0.59	0.42	-0.04	2.25	-0.16	0.13	0.24	-0.02	0.97	0.75	-0.18	-0.04	–	–	–
CO[C@@]1(NC(=O)C(C(=O)O)c2ccc(O)cc2)C(=O)N2C(C(=O)O)=C(CSc3nnnn3C)CO[C@@H]21 (stereo not given in full) [Latamoxef sodium]	12.7 ± 0.16	0.35	0.17	-0.05	-0.29	0.8	-0.08	-0.29	-0.22	–	–	0.4	0.83	-0.71	0	–	–
Cc1onc(-c2c(Cl)cccc2Cl)c1C(=O)N[C@@H]1C(=O)N2[C@@H]1SC(C)(C)[C@@H]2C(=O)O [Dicloxacillin Sodium]	12.4 ± 0.18	0.04	-0.23	1.32	-0.31	0.19	0.85	0.35	-0.31	-0.45	-0.68	-0.51	–	0.88	-0.23	-0.11	1.07
C#CCN(C)Cc1ccccc1 [Pargyline hydrochloride]	12.7 ± 0.23	0.24	-0.55	0.76	–	-0.83	1.29	-0.51	-0.95	–	-0.44	0.43	-0.13	–	-0.08	–	0.1
CCCCCCCCc1ccc(CCC(N)(CO)CO)cc1 [Fingolimod]	12.1 ± 0.37	2.04	-1.67	-1.22	-1.09	-0.65	-0.72	-1.42	–	-1.44	-1.71	-1.65	-1.02	-1.47	-0.71	–	-1.27
CN1CCC(=C2c3ccccc3C=Cc3ccccc32)CC1 [Cyproheptadine hydrochloride]	12.61 ± 0.097	–	-0.18	0.25	0.43	-0.32	0.02	-0.35	-0.58	–	-0.02	-0.31	-0.45	-0.73	-0.56	–	-0.08
COc1ccc2cc([C@H](C)C(=O)O)ccc2c1 [Naproxen]	–	2.14	-1.11	-0.03	-1.21	0.45	-1.6	-0.86	-0.37	–	0.23	-0.86	1.33	-0.97	-1.2	–	-0.08
CCC(=O)Oc1ccc2c(c1)CCC1C2CCC2(C)C(OC(=O)CC)CCC12 (stereo not drawn) [Estradiol dipropionate(17-Beta-Estradiol-3,17-Dipropionate)]	–	0.27	0.21	-1.37	0.61	-1.21	-0.67	-0.31	-0.18	0.34	-0.96	-0.61	-0.83	-0.6	0.2	–	–
O=C1CN2Cc3c(ccc(Cl)c3Cl)N=C2N1 [Anagrelide HCl]	12.3 ± 0.29	0.08	-0.78	-0.32	-0.23	-0.25	-0.64	-0.53	-0.37	0.39	0.5	0.58	1.02	–	–	–	–
N[C@@H](C(=O)N[C@@H]1C(=O)N2C(C(=O)O)=C(Cl)CS[C@H]12)c1ccccc1 [Cefaclor]	12.45 ± 0.095	-0.66	0.46	0.23	0.82	0.49	0.23	–	0.64	0.24	-0.05	-0.22	0.3	0.65	0.41	–	0.66
N=C(N)NC(=O)c1nc(Cl)c(N)nc1N [Amiloride HCl dihydrate]	–	1.39	3.23	0.68	-3.02	–	-3.52	2.66	1.29	-3.7	0.71	-1.34	0.23	-1.62	-2.8	–	-0.95
OCCOc1ccc(/C(=C(/CCCl)c2ccccc2)c2ccccc2)cc1 [Ospemifene]	12.7 ± 0.24	–	0.43	-0.6	–	0.74	-1.59	-0.34	1.37	-0.91	0.7	0.94	-0.21	-0.52	-0.18	–	-0.5
COc1ccc2[nH]c([S+]([O-])Cc3ncc(C)c(OC)c3C)nc2c1 (stereo not given) [Omeprazole Sodium]	12.1 ± 0.19	0.8	-0.71	0.3	-1.22	1.92	-0.12	-0.57	-0.21	-1.63	0.77	0.43	–	-0.98	-0.78	-0.81	-0.1
CCCOc1ccc2[nH]c(NC(=O)OC)nc2c1 [Oxibendazole]	12.26 ± 0.1	-1.22	0.43	0.1	0.5	0.1	1.03	0.57	0.95	1.39	0.7	0.8	0.16	0.95	–	–	0.11
C[C@@H](O)[C@H]1C(=O)N2C(C(=O)O)=C(SCCNC=N)C[C@H]12 [Imipenem]	–	-0.79	0.92	-1.04	0.59	0.19	-0.16	0.19	0.44	1.18	-0.18	-0.62	0.25	0.35	-0.46	–	-0.14

— the supplement of paper PMC8975748
